{"source": "PubChem BioAssay AID1851", "about": "(National Center for Advancing Translational Sciences (NCATS), 2009)", "note": "Out of some 16,000 compounds screened, about 4,000 (25%) were called active. Not shown: some 26% with an inconclusive outcome. Calls follow the shape of the dose curve; as a rule, active = well fitted curve in the direction sought with a large enough effect; inconclusive = small, poorly fitted or top-dose-only effect, or effect the other way; inactive = no such curve, though single readings can be large or run the other way. Only a sample is shown. % is scaled to controls: 0 for no effect and ±100 for the full control effect."}
{"target": "Cytochrome P450 2C9 (Homo sapiens) (UniProt P11712)", "sequence (P11712 whole entry, looked up)": "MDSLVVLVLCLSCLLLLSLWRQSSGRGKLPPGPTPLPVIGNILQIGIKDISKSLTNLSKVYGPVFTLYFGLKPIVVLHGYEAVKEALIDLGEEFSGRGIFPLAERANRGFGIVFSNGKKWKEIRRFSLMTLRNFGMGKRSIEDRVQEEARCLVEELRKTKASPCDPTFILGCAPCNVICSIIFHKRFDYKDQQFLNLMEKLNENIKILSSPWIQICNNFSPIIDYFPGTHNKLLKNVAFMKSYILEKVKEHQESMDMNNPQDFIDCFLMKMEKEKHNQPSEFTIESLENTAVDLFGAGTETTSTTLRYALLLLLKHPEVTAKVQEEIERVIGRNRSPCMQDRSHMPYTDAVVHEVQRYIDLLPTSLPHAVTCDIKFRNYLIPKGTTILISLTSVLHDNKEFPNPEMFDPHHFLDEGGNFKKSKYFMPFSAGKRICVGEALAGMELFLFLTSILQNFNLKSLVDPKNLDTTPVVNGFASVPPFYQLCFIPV", "experiment": "Cytochrome panel assay with activity outcomes", "details": "recombinant CYP, pro-luciferin dealkylation, luminescence, p450-cyp2c9; series mostly up to 57.1 µM"}
{"smiles": "COC(=O)N1CCC2(CCN(C(=O)Nc3cccc(F)c3)CC2)CC1", "AC50": "inactive"}
{"smiles": "Cc1cccc(NC(=O)N(Cc2nc3ccccc3c(=O)[nH]2)C2CCCC2)c1", "AC50": "5.62 µM (active)"}
{"smiles": "CNCCC=C1c2ccccc2C=Cc2ccccc21", "activity, negative = inhibition": "15.2% [at 25.6 µM] (inactive)"}
{"smiles": "CS(=O)(=O)N1CCC2(CCCN(C(=O)Nc3cccc(C#N)c3)C2)CC1", "AC50": "inactive"}
{"smiles": "Clc1cccc(Cl)c1CSc1nnc(/C=C/c2ccccc2)o1", "AC50": "inactive"}
{"smiles": "CCCC1(C(=O)OC)C=C2C(=C(C)C(=O)C2C)CN1", "note": "(configuration not stated)", "AC50": "inactive"}
{"smiles": "CC[N+](CC)(CC)CCOc1cccc(OCC[N+](CC)(CC)CC)c1OCC[N+](CC)(CC)CC", "AC50": "inactive"}
{"smiles": "Cc1ccc(S(=O)(=O)N[C@@H](CCc2ccccc2)CC(=O)C(C)(C)C)cc1", "AC50": "3.98 µM (active)"}
{"smiles": "COc1ccc(NC(=O)c2cc3n(n2)C(C(F)(F)F)CC(c2ccc4c(c2)OCO4)N3)cc1OC", "note": "(configuration not stated)", "AC50": "inactive"}
{"smiles": "Nc1cc(N)nc(SCC(=O)c2ccccc2)n1", "AC50": "inactive"}
{"smiles": "O=C(NNC(=S)NC(=O)c1cccnc1)c1ccccc1", "AC50": "5.62 µM (active)"}
{"smiles": "Cc1ccc(NC(=O)CCC(=O)NNC(=O)c2cccs2)c(C)c1", "AC50": "inactive"}
{"smiles": "N[C@@H](Cc1nn[nH]n1)C(=O)O", "activity, negative = inhibition": "-8.85% [at 11.4 µM] (inactive)"}
{"smiles": "CCCCN1C(=O)NC(NC(=O)c2ccco2)(C(F)(F)F)C1=O", "note": "(configuration not stated)", "AC50": "12.6 µM (active)"}
{"smiles": "Cc1cc(C)c2c(=O)[nH]c(SCC(=O)N(C)C)nc2n1", "AC50": "inactive"}
{"smiles": "CS(=O)(=O)c1nc2ccccc2n1Cc1ccccc1", "AC50": "inactive"}
{"smiles": "C/C(=N\\NC(N)=S)c1ccc[nH]1", "activity, negative = inhibition": "-7.98% [at 11.4 µM] (inactive)"}
{"smiles": "CCOc1ccc(NC(=O)C(=O)NCC2CCCN2CC)cc1", "note": "(configuration not stated)", "AC50": "inactive"}
{"smiles": "O=C(c1c[nH]c(=O)n(-c2ccccc2)c1=O)N1CCc2ccccc21", "AC50": "inactive"}
{"smiles": "CC(C)N=c1scc(-c2ccco2)n1/N=C/c1ccc(O)c(O)c1", "AC50": "11.2 µM (active)"}
{"smiles": "Cn1c(N)c(N=Nc2ccc(S(N)(=O)=O)cc2)c(=O)n(C)c1=O", "activity, negative = inhibition": "5.29% [at 11.4 µM] (inactive)"}
{"smiles": "CC(C)/C(=N/[N+](C)(C)C)c1ccccc1", "activity, negative = inhibition": "9.65% [at 11.4 µM] (inactive)"}
{"smiles": "COc1cc2nc(SCc3ccc(Cl)cc3Cl)n(Cc3cccs3)c(=N)c2cc1OC", "AC50": "2.51 µM (active)"}
{"smiles": "N[C@H](C(=O)O)c1cc(O)cc(O)c1", "AC50": "inactive"}
{"smiles": "Clc1ccccc1-c1ccc2ncnc(NCCN3CCOCC3)c2c1", "activity, negative = inhibition": "24.6% [at 2.29 µM] (inactive)"}
{"smiles": "Cc1ccccc1N1CCN(C(=O)c2ccccc2NC(=O)/C=C\\C(=O)O)CC1", "AC50": "14.1 µM (active)"}
{"smiles": "COc1ccc(/C=C/C(=O)NCc2cn(C)nc2C)cc1COc1ccc(Br)cc1", "AC50": "12.6 µM (active)"}
{"smiles": "COc1ccccc1CNc1ccnc(-c2ccc(N(C)C)cc2)n1", "activity, negative = inhibition": "-19.9% [at 2.29 µM] (inactive)"}
{"smiles": "CS(=O)(=O)N1CCC2(CCCN(c3ccccn3)C2)CC1", "AC50": "inactive"}
{"smiles": "Clc1ccc(CSC2=NCCN2)cc1Cl", "activity, negative = inhibition": "9.47% [at 11.4 µM] (inactive)"}
{"smiles": "CCOC(=O)CSc1n[nH]c(-c2cccnc2)n1", "AC50": "inactive"}
{"smiles": "CCOC(=O)c1c(-c2ccc(C)o2)csc1NC(=S)NC(=O)N(C)C", "AC50": "10 µM (active)"}
{"smiles": "COc1ccccc1CNc1cc(-c2cccc(C#N)c2)ncn1", "activity, negative = inhibition": "8.28% [at 2.29 µM] (inactive)"}
{"smiles": "CC1CCc2c(C(=O)Nc3nccs3)csc2C1", "note": "(configuration not stated)", "AC50": "3.16 µM (active)"}
{"smiles": "CC(C)Cn1cnc2c(SCc3ccccn3)nc(N)nc21", "activity, negative = inhibition": "0.334% [at 11.4 µM] (inactive)"}
{"smiles": "COc1ccc(CCNC(=O)CC(NS(=O)(=O)c2ccc(NC(C)=O)cc2)C(C)C)cc1OC", "note": "(configuration not stated)", "AC50": "2.51 µM (active)"}
{"smiles": "N[C@@H](CCCP(=O)(O)O)C(=O)O", "AC50": "inactive"}
{"smiles": "O=C(O)c1ccccc1C(=O)NCc1ccc(F)cc1", "AC50": "inactive"}
{"smiles": "Cc1cccc(N2CCN(CC(=O)Nc3ccc(-n4cnnn4)cc3)CC2)c1C", "AC50": "inactive"}
{"smiles": "CSCC[C@@H]1NC(=O)C/C=C\\[C@@H](C)COC(=O)[C@H](C)COC1=O", "activity, negative = inhibition": "-7.38% [at 11.4 µM] (inactive)"}
{"smiles": "Cc1ccc(OC[C@H](O)[C@H](C)NC(C)C)c2c1CCC2", "AC50": "inactive"}
{"smiles": "C=CC(=O)NC(NC(=O)C=C)c1ccc(Br)cc1", "AC50": "inactive"}
{"smiles": "Cc1ccc(CCN2CC(C(=O)NCCCN(C)Cc3ccccc3)CC2=O)cc1", "note": "(configuration not stated)", "AC50": "inactive"}
{"smiles": "CC(C)C(=O)Cc1ccc2ccccc2n1", "activity, negative = inhibition": "7.52% [at 11.4 µM] (inactive)"}
{"smiles": "CCCCC(=O)Nc1nnc(SCC(=O)NC2CCCC2)s1", "AC50": "inactive"}
{"smiles": "Cn1c2c(c(=O)n(C)c1=O)[C@@H]1c3c(ccc4ccccc34)OC[C@@H]1CO2", "AC50": "12.6 µM (active)"}
{"smiles": "CC(=O)Nc1c(S(=O)(=O)c2ccccc2)c2nc3ccccc3nc2n1Cc1ccccc1", "AC50": "8.91 µM (active)"}
{"smiles": "CC(=O)NCCNc1ncnc2ccc(-c3ccccc3C#N)cc12", "activity, negative = inhibition": "-2.36% [at 2.29 µM] (inactive)"}
{"smiles": "COCCn1c(=O)c(-c2cccc(C#N)c2)nc2cnc(Oc3ccccc3)nc21", "AC50": "7.94 µM (active)"}
{"smiles": "C/C(CCN1CCCc2nc(C)c(C)cc21)=N\\O[C@@H](C)c1cn([C@H](CO)Cc2ccccc2)nn1", "activity, negative = inhibition": "-12.1% [at 11.4 µM] (inactive)"}
{"smiles": "CC(C)OP(=O)(OC(C)C)C(NC(=O)c1ccc(Br)cc1)c1ccccc1", "note": "(configuration not stated)", "AC50": "10 µM (active)"}
{"smiles": "COc1ccc(C(=O)C(OC(=O)CNC(=O)c2ccco2)c2ccccc2)cc1", "note": "(configuration not stated)", "AC50": "20 µM (active)"}
{"smiles": "COC1(OC)N=C(NC(=O)Nc2ccccc2)C2(C#N)C(c3ccccc3)C12C#N", "note": "(configuration not stated)", "AC50": "12.6 µM (active)"}
{"smiles": "Cc1ccc(S(=O)(=O)c2cc(C#N)c(=O)[nH]c2N)cc1", "AC50": "11.2 µM (active)"}
{"smiles": "CC(C)(CN)CN", "activity, negative = inhibition": "2.97% [at 11.4 µM] (inactive)"}
{"smiles": "Cn1c(=O)c2c(nc(N3CCN(c4ccccn4)CC3)n2Cc2ccccc2Cl)n(C)c1=O", "AC50": "3.55 µM (active)"}
{"smiles": "Cc1cccc(NC(=S)N2CCC(N(C)CC3CCCO3)CC2)c1C", "note": "(configuration not stated)", "AC50": "inactive"}
{"smiles": "O=C(c1ccco1)N1CCC2(CC1)CN(c1cccc(-c3ccccc3)c1)C2", "AC50": "inactive"}
{"smiles": "O=C(NC[C@@H](O)CO)c1c(I)c(C(=O)NC[C@@H](O)CO)c(I)c(N(CCO)C(=O)CO)c1I", "AC50": "inactive"}
{"smiles": "Cc1cccc(CSCCNC(=O)c2ccc(N(C)S(=O)(=O)c3ccccc3)cc2)c1", "AC50": "0.562 µM (active)"}
{"smiles": "COc1cccc(/C=N/n2nnc3c(cnn3-c3ccccc3)c2=O)c1", "AC50": "inactive"}
{"smiles": "CC(C)=NO[C@@H](C)c1cc(-c2c(C)cc(C)cc2C)no1", "activity, negative = inhibition": "-0.976% [at 11.4 µM] (inactive)"}
